Drawing on ChEMBL document CHEMBL3988442, “University of Dundee, Small-Polar-MMV Screening Library” (2021), this text covers Percent Effect for eleven compounds.

What all share (design): scale not given: direction of the effect not stated beside the values
Assay [1] has as its target Protein translocase subunit SecA (Escherichia coli (strain K12)) (UniProt P10408). Nature of the assay: Assay to Identify E. coli SecA ATPase Inhibitors. Format: functional. The settings on record: 30 µM.
Assay [2] has as its target T1, Ubiquitin-activating enzyme e1, putative (Leishmania donovani (strain BPK282A1)) (UniProt E9BSI1).
T1 sequence (whole entry): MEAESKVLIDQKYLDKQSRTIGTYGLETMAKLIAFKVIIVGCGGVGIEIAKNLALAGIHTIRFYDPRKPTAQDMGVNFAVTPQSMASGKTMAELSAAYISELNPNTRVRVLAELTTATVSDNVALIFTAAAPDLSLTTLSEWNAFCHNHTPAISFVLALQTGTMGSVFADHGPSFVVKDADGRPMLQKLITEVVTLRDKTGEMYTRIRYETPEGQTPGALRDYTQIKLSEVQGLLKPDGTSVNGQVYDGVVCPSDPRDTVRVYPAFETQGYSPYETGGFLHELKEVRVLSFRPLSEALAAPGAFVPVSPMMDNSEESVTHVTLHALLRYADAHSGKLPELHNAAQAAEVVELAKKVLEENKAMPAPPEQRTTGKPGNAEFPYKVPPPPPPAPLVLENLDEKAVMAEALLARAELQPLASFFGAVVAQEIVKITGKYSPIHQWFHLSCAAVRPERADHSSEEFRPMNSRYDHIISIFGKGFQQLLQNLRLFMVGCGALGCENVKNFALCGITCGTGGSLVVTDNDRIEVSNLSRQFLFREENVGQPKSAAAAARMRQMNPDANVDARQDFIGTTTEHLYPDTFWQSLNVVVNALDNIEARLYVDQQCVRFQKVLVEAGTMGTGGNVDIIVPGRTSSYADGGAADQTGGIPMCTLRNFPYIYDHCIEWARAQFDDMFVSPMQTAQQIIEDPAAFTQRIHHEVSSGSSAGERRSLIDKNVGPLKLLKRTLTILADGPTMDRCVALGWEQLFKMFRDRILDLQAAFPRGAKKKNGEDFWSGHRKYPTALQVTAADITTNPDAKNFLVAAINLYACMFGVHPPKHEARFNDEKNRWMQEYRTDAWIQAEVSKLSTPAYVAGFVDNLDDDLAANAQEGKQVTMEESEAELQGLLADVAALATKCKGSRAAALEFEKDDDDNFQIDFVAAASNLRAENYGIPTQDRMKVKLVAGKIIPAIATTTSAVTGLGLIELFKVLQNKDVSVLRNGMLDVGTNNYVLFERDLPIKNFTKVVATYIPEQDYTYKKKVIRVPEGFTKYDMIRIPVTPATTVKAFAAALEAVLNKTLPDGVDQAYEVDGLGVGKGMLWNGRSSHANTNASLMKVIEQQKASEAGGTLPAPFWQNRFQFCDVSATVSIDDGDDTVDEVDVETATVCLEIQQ
Description: Leishmania donovani Ubiquitin Activating Enzyme (LdE1). Format: functional. As to conditions: 30 µM.

Assay [3] concerns the target AMP-activated protein kinase, AMPK (Homo sapiens) (UniProt P54646+O43741+P54619+Q9UGJ0+Q9Y478+Q13131+Q9UGI9). Nature of the assay: AMP-dependent Kinase enzyme assay. An in vitro enzyme assay that detects ADP turnover that is directly proportional to AMPK activity. This uses naive AMPK that is activated during the assay with MK-8722. As to conditions: 30 µM. Format: functional.

Assay [4] deals with Sialic acid-binding Ig-like lectin 9 (Homo sapiens) (UniProt Q9Y336). Nature of the assay: Hs-Siglec9 ALPHAscreen SOP 20170721. As to conditions: 10 µM.
The test system of a further assay is Trypanosoma cruzi. Nature of the assay: Trypanosoma cruzi phosphomannomutase and mannose-1-phosphate guanylyltransferase assay. The assay is classed as functional. The settings on record: 10 µM.
For assay [5], the target named is T2, Arginase-2, mitochondrial (Homo sapiens) (UniProt P78540).
T2 sequence (whole entry): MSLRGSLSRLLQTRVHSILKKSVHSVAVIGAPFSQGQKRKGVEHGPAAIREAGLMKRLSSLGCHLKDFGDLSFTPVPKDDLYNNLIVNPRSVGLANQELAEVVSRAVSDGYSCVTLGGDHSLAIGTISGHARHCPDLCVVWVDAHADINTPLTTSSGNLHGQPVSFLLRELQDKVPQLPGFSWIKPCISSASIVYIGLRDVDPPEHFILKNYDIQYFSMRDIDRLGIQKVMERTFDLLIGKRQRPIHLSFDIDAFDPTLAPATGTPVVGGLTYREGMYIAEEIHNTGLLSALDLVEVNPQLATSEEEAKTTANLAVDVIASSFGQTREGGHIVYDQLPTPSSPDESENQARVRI
Description: in vitro enzyme assay to detect the production of urea directly proportional to the activity of Arginase II. Note: in the data most compounds retested in dose-response had high values. Format: functional. The settings on record: 33.3 µM.

Assay [6] addresses T3, Proteasome subunit beta (Trypanosoma cruzi) (UniProt O96673).
T3 sequence (whole entry): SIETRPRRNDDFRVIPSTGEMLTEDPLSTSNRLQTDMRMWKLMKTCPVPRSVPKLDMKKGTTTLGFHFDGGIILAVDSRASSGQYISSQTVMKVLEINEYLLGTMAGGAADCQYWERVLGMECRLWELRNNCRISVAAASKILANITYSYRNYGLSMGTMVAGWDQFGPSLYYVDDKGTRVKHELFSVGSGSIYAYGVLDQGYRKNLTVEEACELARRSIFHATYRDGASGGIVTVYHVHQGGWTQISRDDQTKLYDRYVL
Description: Trypanosoma cruzi proteasome chymotrypsin-like activity (TcProtChymo) assay. Note: in the data most compounds retested in dose-response had high values. As to conditions: 9.37 µM. The assay is classed as functional.

The species entered for a further assay is Homo sapiens. Description: To identify inhibition of the IFN signalling (Jak-Stat) pathway via expression of an eGFP reporter gene under the control of an IFN-stimulated response element (ISRE) containing MxA promoter. The assay is classed as functional. As to conditions: 30 µM.
Assay [7] has as its target T4, Tyrosyl-tRNA synthetase, putative (Trypanosoma cruzi (strain CL Brener)) (UniProt Q4DSP6).
T4 sequence (whole entry): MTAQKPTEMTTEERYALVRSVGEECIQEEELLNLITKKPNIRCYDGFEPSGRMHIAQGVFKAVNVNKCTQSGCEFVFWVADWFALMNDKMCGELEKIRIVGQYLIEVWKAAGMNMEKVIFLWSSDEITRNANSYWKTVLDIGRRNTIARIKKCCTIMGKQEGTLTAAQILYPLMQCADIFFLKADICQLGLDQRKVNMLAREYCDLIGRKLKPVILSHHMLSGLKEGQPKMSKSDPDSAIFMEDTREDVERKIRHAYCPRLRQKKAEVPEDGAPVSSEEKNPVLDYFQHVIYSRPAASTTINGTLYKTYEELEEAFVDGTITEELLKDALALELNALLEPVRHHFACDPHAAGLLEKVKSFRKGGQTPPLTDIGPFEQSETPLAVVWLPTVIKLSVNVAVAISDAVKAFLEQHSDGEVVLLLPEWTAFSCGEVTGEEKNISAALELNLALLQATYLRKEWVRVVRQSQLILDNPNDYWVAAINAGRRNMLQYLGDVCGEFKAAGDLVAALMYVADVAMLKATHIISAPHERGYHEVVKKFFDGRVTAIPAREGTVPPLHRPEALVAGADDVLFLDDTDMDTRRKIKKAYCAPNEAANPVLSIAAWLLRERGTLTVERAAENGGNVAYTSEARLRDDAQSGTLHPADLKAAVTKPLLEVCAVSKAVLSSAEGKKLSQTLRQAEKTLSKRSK
Description: Trypanosoma cruzi tyrosyl tRNA synthetase (TcYRS) _High Tyrosine SOP. Note: in the data most compounds retested in dose-response had high values. The settings on record: 30 µM. Format: functional.

For assay [8], the target named is T4, Tyrosyl-tRNA synthetase, putative (Trypanosoma cruzi (strain CL Brener)). Description: Trypanosoma cruzi tyrosyl tRNA synthetase (TcYRS) SOP. Format: functional. As to conditions: 30 µM.
The target in assay [9] is Chromo domain-containing protein 1 (Saccharomyces cerevisiae (strain ATCC 204508 / S288c) (Baker's yeast)) (UniProt P32657). Description: ScCHD-1 Enzyme Inhibition Assay. Note: in the data most compounds retested in dose-response had high values. The assay is classed as functional. The settings on record: 30 µM.

For some of these results: Potency and affinity values are given separately.

Sialic acid-binding Ig-like lectin 9 (Homo sapiens), sequence (Q9Y336 whole entry): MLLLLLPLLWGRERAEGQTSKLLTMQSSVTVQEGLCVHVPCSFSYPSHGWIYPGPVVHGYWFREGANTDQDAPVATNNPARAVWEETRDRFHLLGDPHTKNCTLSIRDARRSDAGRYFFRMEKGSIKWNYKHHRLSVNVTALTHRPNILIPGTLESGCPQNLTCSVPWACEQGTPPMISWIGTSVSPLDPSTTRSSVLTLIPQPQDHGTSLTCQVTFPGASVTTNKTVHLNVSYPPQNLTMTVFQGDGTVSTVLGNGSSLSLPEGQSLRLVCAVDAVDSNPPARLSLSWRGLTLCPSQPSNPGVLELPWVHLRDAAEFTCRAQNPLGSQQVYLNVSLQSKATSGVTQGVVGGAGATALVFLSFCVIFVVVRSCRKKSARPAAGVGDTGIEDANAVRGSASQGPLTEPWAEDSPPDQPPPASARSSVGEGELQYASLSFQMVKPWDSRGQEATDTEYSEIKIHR
Protein translocase subunit SecA (Escherichia coli (strain K12)), sequence (P10408 whole entry): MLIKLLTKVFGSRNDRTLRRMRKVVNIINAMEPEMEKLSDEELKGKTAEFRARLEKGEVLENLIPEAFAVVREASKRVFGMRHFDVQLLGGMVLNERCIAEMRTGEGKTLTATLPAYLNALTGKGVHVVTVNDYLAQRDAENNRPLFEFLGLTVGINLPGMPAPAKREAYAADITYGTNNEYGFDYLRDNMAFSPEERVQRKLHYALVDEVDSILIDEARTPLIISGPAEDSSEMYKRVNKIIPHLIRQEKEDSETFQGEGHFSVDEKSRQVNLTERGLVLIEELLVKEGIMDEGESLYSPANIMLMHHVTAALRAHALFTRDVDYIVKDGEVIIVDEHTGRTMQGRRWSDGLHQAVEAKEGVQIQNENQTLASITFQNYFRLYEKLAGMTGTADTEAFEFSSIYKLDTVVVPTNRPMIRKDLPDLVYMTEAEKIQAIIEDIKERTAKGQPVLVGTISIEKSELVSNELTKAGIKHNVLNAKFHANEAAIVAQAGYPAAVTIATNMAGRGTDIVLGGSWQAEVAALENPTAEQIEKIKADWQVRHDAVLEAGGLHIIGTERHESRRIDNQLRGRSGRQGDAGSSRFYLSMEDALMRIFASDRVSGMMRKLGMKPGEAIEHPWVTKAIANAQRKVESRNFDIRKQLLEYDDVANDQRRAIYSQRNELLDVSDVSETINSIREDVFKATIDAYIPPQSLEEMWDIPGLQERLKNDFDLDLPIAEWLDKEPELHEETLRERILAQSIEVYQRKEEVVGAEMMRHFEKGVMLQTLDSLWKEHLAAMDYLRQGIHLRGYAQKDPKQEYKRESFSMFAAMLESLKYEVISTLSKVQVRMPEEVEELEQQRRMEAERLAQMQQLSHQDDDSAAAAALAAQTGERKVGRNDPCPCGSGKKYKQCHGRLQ
Chromo domain-containing protein 1 (Saccharomyces cerevisiae (strain ATCC 204508 / S288c) (Baker's yeast)), sequence (P32657 whole entry, the tested form may be a part): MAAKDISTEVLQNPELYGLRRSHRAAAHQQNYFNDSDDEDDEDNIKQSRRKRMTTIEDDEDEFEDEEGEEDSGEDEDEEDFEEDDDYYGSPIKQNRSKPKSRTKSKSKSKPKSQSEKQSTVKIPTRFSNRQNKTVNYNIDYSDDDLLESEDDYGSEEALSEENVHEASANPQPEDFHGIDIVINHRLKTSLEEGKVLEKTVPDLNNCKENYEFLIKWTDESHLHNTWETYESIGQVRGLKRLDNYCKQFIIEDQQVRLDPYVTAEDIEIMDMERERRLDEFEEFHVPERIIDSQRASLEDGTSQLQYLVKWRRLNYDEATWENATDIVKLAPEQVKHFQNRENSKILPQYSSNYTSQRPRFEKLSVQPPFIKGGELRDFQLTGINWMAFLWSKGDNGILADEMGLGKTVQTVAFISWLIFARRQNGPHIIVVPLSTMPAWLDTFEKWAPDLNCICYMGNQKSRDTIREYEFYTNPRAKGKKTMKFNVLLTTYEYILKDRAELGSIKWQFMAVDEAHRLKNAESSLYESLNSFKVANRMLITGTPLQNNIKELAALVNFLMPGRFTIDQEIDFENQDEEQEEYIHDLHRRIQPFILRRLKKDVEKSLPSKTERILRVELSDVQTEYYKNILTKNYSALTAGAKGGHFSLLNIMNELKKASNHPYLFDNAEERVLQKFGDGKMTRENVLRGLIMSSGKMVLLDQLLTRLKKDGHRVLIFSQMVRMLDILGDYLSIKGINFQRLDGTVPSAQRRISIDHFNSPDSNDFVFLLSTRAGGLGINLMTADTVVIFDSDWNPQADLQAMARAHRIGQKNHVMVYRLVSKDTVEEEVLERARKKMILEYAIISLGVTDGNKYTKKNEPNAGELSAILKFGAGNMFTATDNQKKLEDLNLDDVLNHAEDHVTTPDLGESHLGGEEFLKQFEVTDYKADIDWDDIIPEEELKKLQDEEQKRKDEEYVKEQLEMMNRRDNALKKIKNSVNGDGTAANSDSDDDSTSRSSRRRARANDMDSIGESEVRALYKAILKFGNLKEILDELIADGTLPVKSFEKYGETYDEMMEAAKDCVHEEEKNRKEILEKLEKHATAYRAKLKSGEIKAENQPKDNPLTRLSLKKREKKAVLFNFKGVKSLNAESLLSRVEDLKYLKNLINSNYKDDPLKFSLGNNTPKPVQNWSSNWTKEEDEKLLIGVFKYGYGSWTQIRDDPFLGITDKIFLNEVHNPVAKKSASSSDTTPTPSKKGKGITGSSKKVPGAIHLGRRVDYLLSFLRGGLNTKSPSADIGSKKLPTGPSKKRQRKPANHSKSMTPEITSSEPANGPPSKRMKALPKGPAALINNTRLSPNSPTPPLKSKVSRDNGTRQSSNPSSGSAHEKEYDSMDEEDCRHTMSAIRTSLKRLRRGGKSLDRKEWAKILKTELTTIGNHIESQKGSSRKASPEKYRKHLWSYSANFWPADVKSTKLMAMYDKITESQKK

Turning to `Cn1ccc(C(=O)NC2CCC23CCN(C(=O)c2ccncc2)CC3)c1` (stereo unspecified), the Percent Effect is 3.11% in assay [1]; 11% in [2]; -2.76% in assay [3]; 16.4% in [4]; -3.17% with Trypanosoma cruzi; 0% in assay [5]. The Percent Effect was 13.6% in assay [6]; 3.03% in the assay listed under Homo sapiens; 5.21% in [7]; 13.6% in assay [8]; 0.95% in assay [9].

In the case of `Cc1cc(C)c(CNC(=O)C2CCCN(c3cnccn3)C2)c(=O)[nH]1` (stereo unspecified), the Percent Effect is -3.46% in assay [1]; 10.5% in assay [2]; -6.83% in assay [3]; 10.1% in [4]; -4.13% in the assay with Trypanosoma cruzi; -1.53% in [5]. Besides, the Percent Effect was 11.5% in assay [6]; -8.19% in the assay filed under Homo sapiens; -0.49% in [7]; -12.2% in assay [8]; -5.39% in assay [9].

Turning to `CC(C)CN1C(=O)c2ccc(C(=O)NCCc3c[nH]cn3)cc2C1=O`, the Percent Effect in assay [1] is -1.59%; in assay [2], -1.33%; in assay [3], 14.6%; in [4], 3.62%; in the assay on Trypanosoma cruzi it was -7.07%; in assay [5], -9.68%. The Percent Effect is 8.87% in assay [6]; -4.06% in the assay listed under Homo sapiens; 5.29% in assay [7]; 5.13% in assay [8]; -5.85% in assay [9].

Turning to `O=C(NCC1CC1)C1=NOC2(CCN(Cc3ccc4c(c3)OCO4)C2)C1` (stereo unspecified), the Percent Effect in assay [1] is -4.9%; in [2] it was 8%; in assay [3], 8.35%; in [4] it was 5%; with Trypanosoma cruzi, -2.51%; in assay [5], -50.4%. Moreover, the Percent Effect is 11.1% in [6]; 0.899% in the assay filed under Homo sapiens; 0% in [7]; -17.5% in assay [8]; -6.02% in assay [9].

Take `Cc1cccnc1NC(=O)CC1(Cn2cnnn2)CCCCC1`: the Percent Effect in assay [1] was -5.51%; in assay [2] it was 21.1%; in assay [3] it was -0.535%; in assay [4], 3.53%; in the assay on Trypanosoma cruzi it was 1.66%; in assay [5] it was 1.18%. Besides, the Percent Effect was 9.11% in assay [6]; -4.12% in the assay filed under Homo sapiens; 3.19% in assay [7]; 13% in assay [8]; -13.8% in assay [9].

In the case of `Cc1noc(C)c1CN1CC2(CCN(C(=O)c3c[nH]cn3)C2)CC1=O` (stereo unspecified), the Percent Effect in assay [1] was -0.0681%; in assay [2], 13.3%; in assay [3], -2.8%; in assay [4], 13.2%; in the assay on Trypanosoma cruzi, -3.48%; in [5], -49.3%. The Percent Effect in [6] was 17.8%; in the assay listed under Homo sapiens it was -2.42%; in assay [7], 2.08%; in assay [8] it was 17.5%; in assay [9], -4.57%.

For `COc1ccccc1OCCC(=O)N1CCCC1Cn1cc(C)cn1` (stereo unspecified), the Percent Effect was -4.84% in assay [1]; 13% in assay [2]; 5.75% in assay [3]; 5.19% in assay [4]; 1.86% in the assay with Trypanosoma cruzi; 3.16% in assay [5]. The Percent Effect in [6] is 0.0808%; in the assay filed under Homo sapiens, 7.77%; in assay [7], 7.62%; in [8] it was 18.8%; in [9] it was -6.89%.

Consider `Cc1[nH]ccc1C(=O)N1CCC(c2nnc(Cn3ccnc3)n2C)CC1`, for which the Percent Effect was -1.99% in assay [1]; 8.22% in assay [2]; -2.31% in [3]; 4.71% in [4]; -4.56% in the assay with Trypanosoma cruzi; -4.79% in assay [5]. Besides, the Percent Effect in assay [6] was found to be 15.3%; in the assay listed under Homo sapiens it was 22.3%; in [7], 6.25%; in assay [8], 16.1%; in [9] it was 0.967%.

For the compound `CN(C(=O)c1cc(Cl)c[nH]1)C1CCN(c2ccccn2)CC1`, the Percent Effect was -4.94% in [1]; -2.6% in assay [2]; -2.5% in assay [3]; -14.5% in assay [4]; 6.17% in the assay on Trypanosoma cruzi; -4% in assay [5]. Besides, the Percent Effect is 9.46% in assay [6]; -0.502% in the assay listed under Homo sapiens; 13.3% in assay [7]; 23.5% in assay [8]; -20.8% in assay [9].

Consider `CC(=O)N1CCN(c2cc(C3CN(C)CCO3)nc(C)n2)CC1` (stereo unspecified), for which the Percent Effect in assay [1] was -3.82%; in assay [2] it was 12.2%; in [3], 9.39%; in assay [4], 0.199%; in the assay on Trypanosoma cruzi, -3.36%; in assay [5], -1.16%. Besides, the Percent Effect in assay [6] is 14.8%; in the assay listed under Homo sapiens, 12.3%; in [7], 5.38%; in assay [8], 14.3%; in [9], -1.64%.

Take `Cc1nc(C2CCCN(C(=O)CCCn3cccn3)C2)no1` (stereo unspecified): the Percent Effect in assay [1] was -4.66%; in assay [2], 23.4%; in [3], -2.84%; in [4] it was 4.64%; in the assay with Trypanosoma cruzi it was 4.49%; in [5] it was -0.356%. Besides, the Percent Effect in [6] is 5.57%; in the assay filed under Homo sapiens, 11%; in assay [7], 6.8%; in assay [8] it was 24.4%; in [9], -8.73%.
